The results in this text go back to the supplement of paper PMC3484114.

± gives the standard deviation.

This test deals with OVCAR-3-derived ovarian cancer stem-like cells (spheroids). The test can be described thus: cell growth relative to untreated control; higher = more growth (less inhibition). Particulars: 2.29 µM; 96 h. The method in brief:
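Viability of stem-like cells from OVCAR-3 spheroids was assessed with TOX8 resazurin fluorescence at ex 560/em 590 nm. The cells had been trypsin-dissociated, seeded at 50,000 cells/mL in stem cell medium in ultra-low attachment 96-well plates and preincubated 24 h, then treated with compounds at 2.29 uM for 96 h at 37°C, 5% CO2, in 4 replicate wells, with fluorescence read after 4 h. Results were converted to percent growth against untreated wells after blank subtraction and Grubbs outlier removal.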
As for `CCC(=O)OC1CCn2c1nc1c2C(=O)C(C)=C(N2CC2)C1=O` (configuration not stated), the cell growth is 130 ± 34%.
Next, `CC1=CC(O)C(O)C2(C)C1CC1OC(=O)C(O)C3C(C)C(O)C4(O)OCC13C42` (configuration not stated): 128 ± 36%; `CCC[CH2][Pb]([Cl])([CH2]CCC)[CH2]CCC`: 5.1 ± 5.5%.
Next, `O=C1N[C@H]2[C@H](O)[C@H](O)[C@@H](O)[C@H](O)[C@@H]2c2cc3c(c(O)c21)OCO3`: 19.5 ± 2.6%; `CO[C@@H]1[C@H](O)C[C@@H](O[C@@H]2C[C@H](Oc3cc4cc5c(c(O)c4c(O)c3C)C(=O)[C@@H](O[C@H]3C[C@@H](O[C@H]4C[C@@H](O[C@H]6C[C@](C)(O)[C@@H](OC(C)=O)[C@H](C)O6)[C@H](O)[C@@H](C)O4)[C@H](O)[C@@H](C)O3)[C@H]([C@H](OC)C(=O)[C@@H](O)[C@@H](C)O)C5)O[C@H](C)[C@@H]2OC(C)=O)O[C@@H]1C`: 12.5 ± 3.1%; `CC[C@@]12CCCN3CC[C@]4(c5cccc(OC)c5N(C(C)=O)[C@@H]4CC1)[C@H]32`: 144 ± 29%.
Next, `CC12CCC(O)CC1CCC1C2CCC2(C)C(C3=CC(=O)OC3)CCC12O` (configuration not stated): 26.5 ± 3.1%; `NC(=O)OCc1c(O)c2c(c(O)c1COC(N)=O)C(=O)C=CC2=O`: 95.9 ± 14%.
As for `C=C1C(C)C2C(Cc3ccccc3)NC(=O)C23C(OC(C)=O)/C=C/C(C)(O)CC(C)C/C=C/C3C1O` (configuration not stated), the cell growth was found to be 90.3 ± 20%.
With `CCC[CH2][Sn]([CH2]CCC)([CH2]CCC)[O]c1cc(Cl)c(Cl)cc1Cl`, the cell growth was determined as 8.8 ± 3.7%.
Molecule `C/C(=N\N=C(/[Se])N1CC2CCC(CC2)C1)c1ccccn1` came in with a cell growth of 7.7 ± 2.4%.
Consider `CC1(C)CC2=NO[Se]3=C2C(=NO3)C1`, for which the cell growth worked out at 22.1 ± 4.6%.
Next, `O=C1N[C@@H]2C(=C[C@H](O)[C@@H](O)[C@H]2O)c2cc3c(cc21)OCO3`: 31.7 ± 7.1%.
As to `CCCCCn1cc2c3c(cccc31)C1C=C(C)CN(C)[C@@H]1C2.Cc1ccc(C(=O)OC(C(=O)O)C(OC(=O)c2ccc(C)cc2)C(=O)O)cc1` (configuration not stated), the cell growth is 78.9 ± 11%.
Molecule `COc1cc([C@@H]2c3cc4c(c(O)c3C[C@H]3COC(=O)[C@@H]32)OCO4)cc(OC)c1OC` came in with a cell growth of 31.1 ± 4.7%.
`CC(=O)O[C@H]1C(=O)[C@@]2(C)[C@H]([C@H](OC(=O)c3ccccc3)[C@]3(O)C[C@H](O)C(C)=C1C3(C)C)[C@]1(OC(C)=O)CO[C@@H]1C[C@@H]2O` yielded a cell growth of 123 ± 26%.
`COC1C(C)OC(OC2CC(C)(O)Cc3cc4c(c(O)c32)C(=O)c2c(O)cc3c(c2C4=O)OC2OC3(C)C(O)C(N(C)C)C2O)C(OC)C1(C)OC` (configuration not stated) displayed a cell growth of 8.5 ± 3.2%.
`C[C@@H]1CC[C@@]2(OC1)O[C@H]1CC3[C@@H]4CC=C5C[C@@H](O[C@@H]6O[C@H](CO)[C@@H](O[C@@H]7O[C@@H](C)[C@H](O[C@@H]8O[C@@H](C)[C@H](O)[C@@H](O)[C@@H]8O)[C@@H](O)[C@H]7O)[C@H](O)[C@H]6O[C@@H]6O[C@@H](C)C(O)[C@@H](O)[C@H]6O)CC[C@]5(C)[C@H]4CC[C@]3(C)[C@H]1[C@@H]2C` (some centres not stated) displayed a cell growth of 8.03 ± 3.1%.
Next, `CC[C@@]1(O)C[C@H](O[C@H]2C[C@H](N(C)C)[C@H](O[C@H]3C[C@@H]4O[C@H]5CC(=O)[C@H](C)O[C@H]5O[C@@H]4[C@H](C)O3)[C@H](C)O2)c2c(cc3c(c2O)C(=O)c2c(O)ccc(O)c2C3=O)[C@H]1C(=O)OC`: 11 ± 3.4%; `C1COCCN1.S=C(S)N1CCOCC1`: 63.4 ± 11%; `COc1cccc2c1cc([N+](=O)[O-])c1c(C(=O)O)cc3c(c12)OCO3`: 95.5 ± 14%.
The molecule `O=[N+]([O-])[O-].O=[N+]([O-])[O-].O=[N+]([O-])[O-].[Ga+3]` came in with a cell growth of 120 ± 11%.
Molecule `O=[Se](O)O.[Na+]` registered a cell growth of 112 ± 29%.
Next, `[Cl][Cd][Cl]`: 87.6 ± 51%; `COC1CC(CC2CCC(C)C(C(C)C(=O)O)O2)OC2(OC(C)(C3CCC(C)(C4OC(C5OC(O)(CO)C(C)CC5C)CC4C)O3)CC2C)C1C` (configuration not stated): 64.5 ± 48%.
Regarding `CO[C@H]1Nc2c(ccc(C)c2O)C(=O)N2C=C(/C=C/C(N)=O)C[C@@H]12`, the cell growth was found to be 12.8 ± 2.4%.
The molecule `Cc1cc(N(CCCl)CCCl)ccc1/C=N/NC(=O)Cc1cc(=O)oc2cc(O)ccc12` came in with a cell growth of 113 ± 53%.
Turning to `COc1cc2c(c(OC)c1OC)-c1ccc(OC)c(=O)cc1[C@@H](NC(C)=O)CC2`, the cell growth was found to be 47.9 ± 11%.
Molecule `Cc1cc2c(C(C)C)c(O)c(O)c(C=O)c2c(O)c1-c1c(C)cc2c(C(C)C)c(O)c(O)c(C=O)c2c1O` showed a cell growth of 86 ± 61%.
`O=C1C=C2C=CC3CC2(O1)C1CCCCN31` (configuration not stated) came in with a cell growth of 49.8 ± 9.5%.
On to `[Cl][Hg][c]1ccc2ccccc2c1`, for which the cell growth turned out to be 62.6 ± 8.8%.
Consider `NP(=O)(Oc1c2occc2cc2ccc(=O)oc12)N(CCCl)CCCl` (configuration not stated), for which the cell growth worked out at 72.2 ± 18%.
